Measured values reported in PubChem BioAssay (NCATS).
Values joined by “and” are separate entries in the source; they are usually repeats but may differ in a detail not shown here. Equal entries are not always repeated. Records with an inconclusive call do not appear. Active and inactive are the calls of the source. Unless noted, the call rests on the fitted dose curve; in most records, active means well fitted curve in the direction sought with a large enough effect; inconclusive means small, poorly fitted or top-dose-only effect, or another doubt; inactive means no such curve, though single readings can be large; an effect the other way counts as inactive or inconclusive.

Experiments:
[1] = AP1 Signaling Pathway (AID 357; active means well fitted curve in either direction with a large enough effect, not every such curve was filed as active;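 further: ME-180 reporter cells stimulated with EGF at its EC50 level; on the % scale 0 is the no-effect control and ±100 the full control effect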); conditions: ME-180 AP-1-bla reporter, EGF-induced, beta-lactamase ratio, 5 h; at 7.69 µM (top of the series) unless noted
In short: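 Cells are seeded overnight, exposed to compound titrations and an EC50 level of EGF for 5 hours at 37 °C, then loaded with CCF4 dye for 2.5 hours. Beta-lactamase activity under the AP-1 element is read as a blue/green ratio.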

[2] = molecular target: Cytochrome P450 1A2 (Homo sapiens) (UniProt P05177); experiment: p450-cyp1a2 (AID 410; calls by dose curve;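 further: -100% = full effect of reference inhibitor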)
Chain of Cytochrome P450 1A2 (Homo sapiens) (P05177 whole entry, looked up): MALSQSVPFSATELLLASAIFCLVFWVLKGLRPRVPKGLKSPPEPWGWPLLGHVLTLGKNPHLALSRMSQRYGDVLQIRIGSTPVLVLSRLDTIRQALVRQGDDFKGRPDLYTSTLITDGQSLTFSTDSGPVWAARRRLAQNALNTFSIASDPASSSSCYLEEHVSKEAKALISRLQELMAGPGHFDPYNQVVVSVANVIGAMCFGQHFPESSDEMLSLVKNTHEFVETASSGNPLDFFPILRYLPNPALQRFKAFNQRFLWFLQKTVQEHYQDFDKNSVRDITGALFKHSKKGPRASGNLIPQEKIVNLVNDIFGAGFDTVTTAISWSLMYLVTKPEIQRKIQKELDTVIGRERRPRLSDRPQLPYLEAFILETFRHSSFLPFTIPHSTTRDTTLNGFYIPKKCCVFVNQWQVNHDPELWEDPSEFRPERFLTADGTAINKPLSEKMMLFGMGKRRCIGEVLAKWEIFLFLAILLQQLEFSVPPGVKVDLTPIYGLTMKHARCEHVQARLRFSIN
In short: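 Read-out is luminescence from luciferin produced by CYP1A2 demethylation of Luciferin-ME (100uM, at Km). Detection reagent stopped the 60 min NADPH-dependent reaction; signals were normalized to 57 uM furafylline.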

[3] = NFAT Signaling Pathway (AID 444; active means well fitted curve in either direction with a large enough effect, not every such curve was filed as active;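 further: carbachol stimulus at about its EC50 of 1 µM final; on the % scale 0 is the no-effect control and ±100 the full control effect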); conditions: Jurkat NFAT-bla M1, carbachol, beta-lactamase ratio, 5 h; at 7.69 µM (top of the series) unless noted
In short: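 Jurkat cells with NFAT-driven β-lactamase reporter and co-expressed M1 receptor, stimulated with carbachol (final 1 uM, ~EC50), compound titration, 5 h at 37 °C. CCF4 loaded 1 h at RT; 460/530 nm ratio gave %activity and AC50.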

[4] = Stat Signaling Pathway (AID 446; active means well fitted curve in either direction with a large enough effect, not every such curve was filed as active;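 further: ME-180 cervical cancer cells given 40 pM IL-6 alongside compound; SIE-controlled beta-lactamase reporter measured as 460/530 nm FRET emission ratio; on the % scale 0 is the no-effect control and ±100 the full control effect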); conditions: ME-180 (cervical carcinoma) SIE beta-lactamase reporter, IL-6 stimulated, 5 h; at 7.69 µM (top of the series) unless noted
In short: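 Emission at 460 and 530 nm (excitation 405 nm) reports SIE-controlled beta-lactamase in ME-180 cells. Cells received compound with 40 pM IL-6 for 5 hrs at 37 C; data scaled between 300 pM IL-6 and 125 nM JAK-inhibitor controls.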

[5] = molecular target: Glucocorticoid receptor (Homo sapiens) (UniProt P04150); experiment: GR-GFP Redistribution (AID 450;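 active means compounds whose dose series gives a full or clear partial fitted curve of increased nuclear translocation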; further: potency means the concentration at half of the fitted maximal effect); conditions: U2OS GR-GFP nuclear translocation, laser cytometry, 2 h
Chain of Glucocorticoid receptor (Homo sapiens) (P04150 whole entry, looked up, the tested form may be a part): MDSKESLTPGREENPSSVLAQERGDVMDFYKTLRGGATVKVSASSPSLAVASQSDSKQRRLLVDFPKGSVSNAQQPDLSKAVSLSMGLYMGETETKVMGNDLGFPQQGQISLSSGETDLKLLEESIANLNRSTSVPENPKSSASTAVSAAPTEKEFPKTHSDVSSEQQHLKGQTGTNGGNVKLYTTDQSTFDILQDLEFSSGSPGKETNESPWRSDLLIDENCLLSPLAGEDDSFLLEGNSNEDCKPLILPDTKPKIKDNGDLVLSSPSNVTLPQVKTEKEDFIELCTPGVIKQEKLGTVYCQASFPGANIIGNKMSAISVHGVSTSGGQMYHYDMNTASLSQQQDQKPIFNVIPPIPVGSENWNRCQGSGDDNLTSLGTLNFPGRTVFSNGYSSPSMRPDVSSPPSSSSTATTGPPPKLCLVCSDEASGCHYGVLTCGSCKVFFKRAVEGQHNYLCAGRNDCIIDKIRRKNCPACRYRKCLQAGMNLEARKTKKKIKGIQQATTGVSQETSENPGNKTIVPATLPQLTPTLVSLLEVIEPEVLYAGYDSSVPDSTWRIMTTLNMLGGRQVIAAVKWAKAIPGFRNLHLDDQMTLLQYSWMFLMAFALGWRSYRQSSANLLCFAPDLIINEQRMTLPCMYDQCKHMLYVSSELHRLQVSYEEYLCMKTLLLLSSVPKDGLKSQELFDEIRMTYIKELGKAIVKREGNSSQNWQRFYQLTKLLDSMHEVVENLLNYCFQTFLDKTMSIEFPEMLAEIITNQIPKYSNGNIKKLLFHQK

[6] = molecular target: Glucocorticoid receptor (Homo sapiens) (UniProt P04150); experiment: GR-EFC Redistribution (AID 451; calls by dose curve; further: potency means the concentration at half of the fitted maximal effect); conditions: CHO-K1 GR-EFC translocation, beta-gal luminescence, 2 h
In short: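 CHO-K1 cells expressing nuclear EA and GR-ED fragments of b-gal; compounds titrated up to 46 uM final, 2 h at 37 C. GR nuclear translocation read as complemented b-gal luminescence after 1 h RT detection.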

[7] = molecular target: Mitogen-activated protein kinase 10 (Mus musculus) (UniProt Q61831); experiment: JNK3 AlphaScreen Assay (AID 530; active means well fitted curve in either direction with a large enough effect, not every such curve was filed as active;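 further: kinase came from lysate of stimulated human HepG2 cells; signal reports phosphorylation of biotinylated GST-cJun 1-79 at Ser73 with 10 µM ATP; on the % scale 0 is the no-effect control and ±100 the full control effect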)
In short: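 HepG2 lysate (IL-1b/TNFa pre-activated) + biotin-GST-cJun 1-79 + anti-pSer73 cJun; cpd titration, 15 min RT; ATP 10 uM start; Tris pH 7.6, MgCl2, DTT, vanadate; beads in EDTA buffer; AlphaScreen.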

[8] = molecular target: 3',5'-cyclic-AMP phosphodiesterase 4B (Homo sapiens) (UniProt Q07343); experiment: qHTS Assay for Inhibitors of PDE-IV (AID 607; active means well fitted activation curve with a large enough effect in the main read-out, with a control signal flat, not every such curve was filed as active; further: % of control where 0% means no effect)
Chain of 3',5'-cyclic-AMP phosphodiesterase 4B (Homo sapiens) (Q07343 whole entry, looked up): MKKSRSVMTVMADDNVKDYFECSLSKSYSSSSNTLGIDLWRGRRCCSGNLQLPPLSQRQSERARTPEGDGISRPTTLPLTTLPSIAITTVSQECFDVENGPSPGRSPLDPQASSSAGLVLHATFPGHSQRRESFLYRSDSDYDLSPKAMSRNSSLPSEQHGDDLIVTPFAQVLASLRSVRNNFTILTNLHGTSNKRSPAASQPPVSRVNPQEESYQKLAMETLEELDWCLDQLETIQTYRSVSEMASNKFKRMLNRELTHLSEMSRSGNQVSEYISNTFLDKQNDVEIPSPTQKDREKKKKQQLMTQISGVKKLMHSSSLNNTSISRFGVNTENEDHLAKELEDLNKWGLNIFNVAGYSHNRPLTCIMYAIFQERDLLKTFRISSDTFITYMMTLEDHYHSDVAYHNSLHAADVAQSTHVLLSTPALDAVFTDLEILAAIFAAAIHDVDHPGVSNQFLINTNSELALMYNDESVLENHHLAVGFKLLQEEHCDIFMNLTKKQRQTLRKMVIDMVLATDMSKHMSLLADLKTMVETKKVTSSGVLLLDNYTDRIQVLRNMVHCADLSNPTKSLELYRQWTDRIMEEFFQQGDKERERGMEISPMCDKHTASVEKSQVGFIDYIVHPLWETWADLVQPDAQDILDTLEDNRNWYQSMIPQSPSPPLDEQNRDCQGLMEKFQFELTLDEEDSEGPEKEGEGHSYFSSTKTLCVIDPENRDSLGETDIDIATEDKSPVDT
In short: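 The readout is membrane depolarisation from a cAMP-sensing CNG channel, detected with a potential dye at ex 535/em 590. Cells were HEK293-derived (endogenous PDE-IV) at 1000 cells/well, titrated up to 22.9 uM final.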

[9] = qHTS Assay for Lipid Storage Modulators (AID 1519; calls by dose curve); conditions: Drosophila S3 cells, BODIPY lipid droplet/cell ratio, laser cytometry, cells loaded with oleic acid
In short: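 Cells seeded at 5,000 per well were treated with compounds over a concentration series and loaded with oleic acid (400 uM, as added). Lipid droplet fluorescence (488 nm excitation, 500-530 nm channel) was read by laser-scanning cytometry and normalized to 20 uM Triacsin C.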

[10] = molecular target: Ubiquitin carboxyl-terminal hydrolase 1 (Homo sapiens) (UniProt O94782); experiment: Inhibitors of USP1/UAF1: Pilot qHTS (AID 504865);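 further: rhodamine fluorescence freed from ubiquitin-rhodamine substrate followed over time; top concentration of the series differs between compounds; on the % scale 0 is the no-effect control and ±100 the full control effect; nearly all actives have a fitted effect of over 35% in size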
Chain of Ubiquitin carboxyl-terminal hydrolase 1 (Homo sapiens) (O94782 whole entry, looked up): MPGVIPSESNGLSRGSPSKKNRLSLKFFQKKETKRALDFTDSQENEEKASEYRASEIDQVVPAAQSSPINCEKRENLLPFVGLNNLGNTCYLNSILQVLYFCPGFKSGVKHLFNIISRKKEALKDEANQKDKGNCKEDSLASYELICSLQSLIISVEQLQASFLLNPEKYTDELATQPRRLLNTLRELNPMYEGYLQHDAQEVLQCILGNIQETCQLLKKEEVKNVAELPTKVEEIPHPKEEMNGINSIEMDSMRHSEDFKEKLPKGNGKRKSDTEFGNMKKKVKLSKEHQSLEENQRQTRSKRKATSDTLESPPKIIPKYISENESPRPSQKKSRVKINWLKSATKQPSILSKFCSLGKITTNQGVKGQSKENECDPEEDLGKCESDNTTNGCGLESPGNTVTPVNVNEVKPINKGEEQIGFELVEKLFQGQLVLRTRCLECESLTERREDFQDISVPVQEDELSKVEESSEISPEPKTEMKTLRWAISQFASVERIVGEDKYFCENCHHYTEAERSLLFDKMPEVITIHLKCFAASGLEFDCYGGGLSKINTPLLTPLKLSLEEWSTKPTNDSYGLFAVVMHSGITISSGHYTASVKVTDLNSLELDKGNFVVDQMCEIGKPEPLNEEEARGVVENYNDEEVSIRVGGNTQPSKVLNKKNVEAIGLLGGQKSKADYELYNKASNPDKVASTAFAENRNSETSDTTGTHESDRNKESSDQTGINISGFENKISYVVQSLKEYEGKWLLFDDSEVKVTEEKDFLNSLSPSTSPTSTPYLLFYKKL
In short: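 In 50mM HEPES pH 7.8 containing 0.5mM EDTA, 1mM TCEP, 0.1 mg/ml BSA and 0.01% Tween-20, 1nM USP1/UAF1 is exposed to compound for 15 min, then Ub-Rho (150nM final) is added and fluorescence is read over time.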

[11] = molecular target: Luciferin 4-monooxygenase (Photinus pyralis) (UniProt P08659); experiment: Biochemical firefly luciferase enzyme assay for NPC (AID 624030);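 further: purified P. pyralis luciferase at 10 nM with luciferin and ATP substrate; 0% = DMSO and -100% = full luciferase inhibition by PTC124 control; nearly all actives have a fitted effect of over 70% in size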
Chain of Luciferin 4-monooxygenase (Photinus pyralis) (P08659 whole entry, looked up): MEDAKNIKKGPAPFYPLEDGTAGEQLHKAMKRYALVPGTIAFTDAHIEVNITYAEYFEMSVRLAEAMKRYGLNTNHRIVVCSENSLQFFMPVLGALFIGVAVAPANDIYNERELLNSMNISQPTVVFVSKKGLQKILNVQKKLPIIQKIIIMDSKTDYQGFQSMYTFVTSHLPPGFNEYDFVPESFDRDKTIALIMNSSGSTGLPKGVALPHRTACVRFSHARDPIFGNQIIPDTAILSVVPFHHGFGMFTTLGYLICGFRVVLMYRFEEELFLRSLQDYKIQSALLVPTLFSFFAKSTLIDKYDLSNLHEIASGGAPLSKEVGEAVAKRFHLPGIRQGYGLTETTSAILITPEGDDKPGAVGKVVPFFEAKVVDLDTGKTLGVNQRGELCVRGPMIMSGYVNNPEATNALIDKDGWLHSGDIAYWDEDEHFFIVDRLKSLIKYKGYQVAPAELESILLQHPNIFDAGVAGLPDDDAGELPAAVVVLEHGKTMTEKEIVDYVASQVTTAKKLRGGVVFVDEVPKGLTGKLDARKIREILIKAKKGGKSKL
In short: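 Purified P. pyralis luciferase at 10 nM in 50 mM Tris Acetate (final), luminescence read within 5 minutes of enzyme addition to compounds. Activity normalised to PTC124 versus DMSO; concentration-response curves classed by r2, magnitude and activity.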

[12] = S16 Schwann cell viability assay (CellTiter-Glo assay) (AID 624031);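 further: native untransfected S16 rat Schwann cells; cellular ATP luminescence as a viability measure; plate controls were DMSO-treated cells for no effect and cell-free wells for full effect; nearly all actives have a fitted effect of over 70% in size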
In short: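 Following overnight culture in 10% FBS DMEM, parental S16 rat Schwann cells are dosed for 24 h at 37 °C. Viability is read as CellTiter-Glo luminescence and expressed as % activity relative to DMSO (0%) and no-cell wells.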

[13] = S16 Schwann cell PMP22 intronic element firefly luciferase assay (AID 624032);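 further: plate controls were DMSO for no effect and PTC124 positive control mean for full effect; nearly all actives have a fitted effect of over 30% in size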
In short: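 Rat S16 Schwann cells stably carrying firefly luciferase driven by a PMP22 intronic element, in 10% FBS, treated 24 h at 37 C. ONE-Glo luminescence normalized to PTC124 control and DMSO (0%); curves classed by r2, magnitude and activity.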

[14] = S16 Schwann cell PMP22 intronic element beta-lactamase assay (AID 624044; calls by dose curve;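 further: 0% = DMSO and -100% = potassium clavulanate positive control; nearly all actives have a fitted effect of over 15% in size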)
In short: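 Beta-lactamase reporter under a PMP22 intronic regulatory element in stable S16 rat Schwann cells; 24 h compound exposure. 460 nm blue signal normalized between DMSO (0%) and potassium clavulanate, with 535 nm FRET tracking viability; curves classed by r2 and response.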

[15] = qHTS profiling for inhibitors of Plasmodium falciparum proliferation (AID 504749);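 further: 0% = DMSO vehicle and full inhibition = artemisinin control; nearly all actives have a fitted effect of over 60% in size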; conditions: P. falciparum in erythrocytes, SYBR Green DNA, 72 h, at 28.7 µM (top of the series)
In short: (§1)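 SYBR Green fluorescence (ex 485 nm, em 535 nm) reports parasite DNA after 72 h compound exposure of infected red cells at 0.3% parasitemia, 2.5% hematocrit; signal normalized to 0.29 uM artemisinin and vehicle wells.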

3D7 = experiment: as above; conditions: P. falciparum in erythrocytes, SYBR Green DNA, 72 h; series mostly up to 12.8 µM
In short: as §1

7G8 = experiment: as above; conditions: P. falciparum in erythrocytes, SYBR Green DNA, 72 h; series mostly up to 12.8 µM
In short: as §1

AA1029 = experiment: as above; conditions: P. falciparum in erythrocytes, SYBR Green DNA, 72 h; series mostly up to 12.8 µM
In short: as §1

AS120 = experiment: as above; conditions: P. falciparum in erythrocytes, SYBR Green DNA, 72 h; series mostly up to 28.7 µM
In short: as §1

ATS189 = experiment: as above; conditions: P. falciparum in erythrocytes, SYBR Green DNA, 72 h; series mostly up to 12.8 µM
In short: as §1

ATS95 = experiment: as above; conditions: P. falciparum in erythrocytes, SYBR Green DNA, 72 h; series mostly up to 12.8 µM
In short: as §1

C2A = experiment: as above; conditions: P. falciparum in erythrocytes, SYBR Green DNA, 72 h; series mostly up to 12.8 µM
In short: as §1

CP185 = experiment: as above; conditions: P. falciparum in erythrocytes, SYBR Green DNA, 72 h; series mostly up to 12.8 µM
In short: as §1

CP191 = experiment: as above; conditions: P. falciparum in erythrocytes, SYBR Green DNA, 72 h; series mostly up to 12.8 µM
In short: as §1

CP192 = experiment: as above; conditions: P. falciparum in erythrocytes, SYBR Green DNA, 72 h; series mostly up to 28.7 µM
In short: as §1

CP194 = experiment: as above; conditions: P. falciparum in erythrocytes, SYBR Green DNA, 72 h; series mostly up to 12.8 µM
In short: as §1

CP201 = experiment: as above; conditions: P. falciparum in erythrocytes, SYBR Green DNA, 72 h; series mostly up to 12.8 µM
In short: as §1

CP203 = experiment: as above; conditions: P. falciparum in erythrocytes, SYBR Green DNA, 72 h; series mostly up to 12.8 µM
In short: as §1

CP211 = experiment: as above; conditions: P. falciparum in erythrocytes, SYBR Green DNA, 72 h; series mostly up to 12.8 µM
In short: as §1

CP215 = experiment: as above; conditions: P. falciparum in erythrocytes, SYBR Green DNA, 72 h; series mostly up to 28.7 µM
In short: as §1

CP217 = experiment: as above; conditions: P. falciparum in erythrocytes, SYBR Green DNA, 72 h; series mostly up to 12.8 µM
In short: as §1

CP237 = experiment: as above; conditions: P. falciparum in erythrocytes, SYBR Green DNA, 72 h; series mostly up to 12.8 µM
In short: as §1

CP238 = experiment: as above; conditions: P. falciparum in erythrocytes, SYBR Green DNA, 72 h; series mostly up to 12.8 µM
In short: as §1

CP247 = experiment: as above; conditions: P. falciparum in erythrocytes, SYBR Green DNA, 72 h; series mostly up to 12.8 µM
In short: as §1

CC1(C)S[C@@H]2[C@H](NC(=O)[C@H](C(=O)O)c3ccsc3)C(=O)N2[C@H]1C(=O)O
-8.09%: max response ([9]; measured here: lipid channel max response)
inactive: activity change, negative = inhibition [1] -4.81% [at 17.2 µM] and 2.77% [at 17.2 µM] | Potency [2] | activity change, negative = inhibition [3] -7.87% [at 17.2 µM] and 25.2% [at 17.2 µM] | activity, negative = inhibition [4] 6.96% [at 17.2 µM] and -0.401% [at 17.2 µM] | Potency [5] > 20.6 µM | Potency [6] > 20.6 µM | Potency [7] | Potency [8] | activity change, negative = inhibition ([9]; at 25.7 µM (top of the series)) 1.08% | Potency [10] | outcome [11] | Potency [12] | Potency [13] | outcome [14] | activity, negative = inhibition ([15]; parasite line A) -4.85% | activity, negative = inhibition ([15]; parasite line B) 17.9% | Potency (3D7) | Potency (7G8) | Potency (AA1029) | Potency (AS120) | Potency (ATS189) | Potency (ATS95) | Potency (C2A) | Potency (CP185) | Potency (CP191) | Potency (CP192) | Potency (CP194) | Potency (CP201) | Potency (CP203) | Potency (CP211) | Potency (CP215) | Potency (CP217) | Potency (CP237) | Potency (CP238) | Potency (CP247)
-10.5%: max response ([9]; measured here: cell count channel max response)
